Screening data from PubChem BioAssay.
Many of the other results were omitted from the sample, so hits are more common in it than they were.
NPR1 activator: GC-A stimulated cGMP production enhancers – HEK293 GC-A cells, cGMP TR-FRET, EC30 ANP, primary screen; Atrial natriuretic peptide receptor 1 (Homo sapiens), P16066; 0% at EC30 ANP, 100% saturating ANP; activation, % at 10 µM; hit rate 0.14% among 370,000; AID 1671463, 2021; in the data active means activation above about 40%
Target sequence (P16066 whole entry, looked up): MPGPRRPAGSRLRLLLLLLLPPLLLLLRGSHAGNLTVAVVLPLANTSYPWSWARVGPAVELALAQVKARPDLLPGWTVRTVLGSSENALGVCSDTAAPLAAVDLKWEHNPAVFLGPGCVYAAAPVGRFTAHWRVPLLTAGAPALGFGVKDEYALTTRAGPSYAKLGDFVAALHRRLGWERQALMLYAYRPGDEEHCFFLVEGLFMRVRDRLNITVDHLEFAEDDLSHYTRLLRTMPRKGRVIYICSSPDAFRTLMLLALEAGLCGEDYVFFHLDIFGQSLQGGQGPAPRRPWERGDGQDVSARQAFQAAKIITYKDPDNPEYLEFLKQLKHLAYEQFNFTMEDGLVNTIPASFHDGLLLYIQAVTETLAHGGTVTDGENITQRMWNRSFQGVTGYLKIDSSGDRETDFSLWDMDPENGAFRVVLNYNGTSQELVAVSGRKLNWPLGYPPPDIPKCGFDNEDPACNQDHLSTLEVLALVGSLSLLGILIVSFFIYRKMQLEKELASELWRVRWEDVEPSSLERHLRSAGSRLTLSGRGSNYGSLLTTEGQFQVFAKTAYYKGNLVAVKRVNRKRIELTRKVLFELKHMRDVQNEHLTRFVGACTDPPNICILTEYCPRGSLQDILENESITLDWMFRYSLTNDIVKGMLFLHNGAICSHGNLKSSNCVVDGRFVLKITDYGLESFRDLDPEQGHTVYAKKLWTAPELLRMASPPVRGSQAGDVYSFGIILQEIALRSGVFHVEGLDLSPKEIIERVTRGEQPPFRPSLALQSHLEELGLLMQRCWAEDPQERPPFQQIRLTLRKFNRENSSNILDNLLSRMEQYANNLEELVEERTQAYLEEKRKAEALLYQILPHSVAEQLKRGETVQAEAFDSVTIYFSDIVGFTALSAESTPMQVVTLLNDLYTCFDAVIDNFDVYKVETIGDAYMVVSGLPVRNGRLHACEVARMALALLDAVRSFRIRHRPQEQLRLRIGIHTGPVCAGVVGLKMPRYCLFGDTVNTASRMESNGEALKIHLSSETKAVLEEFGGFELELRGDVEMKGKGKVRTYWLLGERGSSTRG
NPR2 activator: human GC-B receptor activators, primary screen, HEK293 GC-B cells, cGMP TR-FRET, EC30 CNP | 0% at EC30 CNP, 100% saturating CNP | activation, % at 10 µM | hit rate 0.11% among 370,000 | AID 1920062, 2024;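 active means activation at 10 µM reaching about 35% in either raw or pattern-adjusted values, limit read from the data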
HDAC3 inhib: HDAC3 deacetylase inhibitors, primary screen, biochemical, fluorescence, cell-free homogeneous; Histone deacetylase 3 (Homo sapiens), O15379; inhibition, % at 8.3 µM; hit rate 0.15% among 320,000; recombinant HDAC3, fluorogenic peptide/trypsin coupled; in the data active means inhibition above about 26%, passing the limit was not always enough; inconclusive means no clear call, values can overlap the other calls
ALR inh: inhibitors of human ALR sulfhydryl oxidase, primary screen, biochemical, H2O2 detection, HRP-luminol luminescence, single point. purified ALR, DTT oxidation. inhibition, % (concentration not given with the values). hit rate 3.8% among 290,000;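 active means mean replicate inhibition above about 79%, with every replicate also reaching it, limit read from the data; inconclusive means only one of the two criteria met; inactive means mean below limit and not every replicate reaching it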
Each line names hits and unclear results; the compound was inactive in the other large screens.

CCc1ccc(-c2nc(CS(=O)CC(=O)NCCCN3CCC(C)CC3)c(C)o2)cc1 (stereo not given)	ALR inh 98.2
Cc1nc2cc(Cc3ccccc3)ccc2o1	none (no result: HDAC3 inhib, ALR inh)
COc1ccc(Cn2c(NC(=O)c3ccccc3)nc(Cc3ccccc3)c2Cc2ccccc2)c(OC)c1	none (no result: HDAC3 inhib, ALR inh)
CC(C)C[C@H](NC(=O)c1ccc(Cl)cc1Cl)C(=O)N1CCC[C@H]1C(=O)NCc1ccccc1	none (no result: HDAC3 inhib, ALR inh)
Nc1cc(=O)nc(SCC(=O)Nc2ccccc2Cl)n1-c1ccccc1	ALR inh 99.2
CCN(C(=O)COC(=O)/C=C/c1ccc(OC(F)F)c(OC)c1)C1CCS(=O)(=O)C1 (stereo not given)	none
CC(NC(=O)c1cccnc1Sc1ccccc1)c1ccc(S(N)(=O)=O)cc1 (stereo not given)	none
Cc1cccc(NC(=O)CSc2nc(=O)n(CCCN3CCOCC3)c3c2CCCC3)c1	ALR inh 98
Cc1ccc(CN2CCSc3ccc(C(=O)NCc4cccnc4)cc32)cc1	none
O=C(N/N=C(\CC(=O)c1cccs1)C(F)(F)F)c1cccnc1	none
Cc1[nH]nc2c1C(=O)CCC2	ALR inh 99.5
Cc1oc(-c2cccc(Cl)c2)nc1CS(=O)(=O)CC(=O)NCc1ccco1	none
Cc1cc(-c2n[nH]c(=S)n2/N=C/c2cccc(O)c2)n[nH]1	ALR inh 96.3
COc1cc(CNc2ccc3c(c2)CCC3)cc(OC)c1O	ALR inh 98.8
CC(=O)C1=C(O)C(=O)N(c2ccc(O)cc2)C1c1cccc([N+](=O)[O-])c1 (stereo not given)	ALR inh 83
CC(=O)Nc1cccc(OCC(O)Cn2cnc3ccccc32)c1 (stereo not given)	ALR inh 99.6
Cc1ccc(OCCOc2ccc(Cl)cc2Cl)c([N+](=O)[O-])n1	NPR1 activator 48
CC(C)c1ccc(C(=O)CSc2n[nH]c(-c3ccncc3)n2)cc1	none
CN(C(=O)c1cccc(NC(=O)Cc2ccc(NC(=O)C3CCCN(C(=O)CCc4ccccc4)C3)cc2)c1)C1CCC1 (stereo not given)	none (no result: HDAC3 inhib, ALR inh)
O=C(CSc1ccccn1)Nc1cccc2ccccc12	none
Nc1ccc2nc(-c3ccc(Cl)cc3)[nH]c2c1	ALR inh 98.9
Cc1cc(C)c[n+](-c2[nH]c(=O)sc2/C=N/N=C(\[O-])c2cccnc2)c1	none
CN(Cc1nc2ccccc2n1C)c1ccccc1	ALR inh 98.7
Cc1cc(C(=O)N2CCCC(Nc3ccc(F)cc3)C2)c(C)o1 (stereo not given)	ALR inh inconclusive
COc1ccccc1N1CCN(C(c2cccs2)C(C)NC(=O)c2cccnc2)CC1 (stereo not given)	ALR inh 97.9 (no result: HDAC3 inhib)
CC1C/C(=N/NC(=O)c2ccc(CSc3nc4ccccc4[nH]3)cc2)CC(C)(C)C1 (stereo not given)	none
COc1cccc([C@@H]2Oc3ccc(OC)cc3C(=O)[C@H]2O)c1	none (no result: NPR1 activator, NPR2 activator)
O=C(O)CCc1ccc(-c2cccs2)n1CCc1ccccc1	ALR inh 99
O=C(CNCC1CCCO1)Nc1ccccc1N1CCCCCC1 (stereo not given)	ALR inh 99
O=c1oc(-c2cccnc2)nc2ccccc12	HDAC3 inhib inconclusive (no result: ALR inh)
CC(C)(C)c1ccc(Oc2ccc(N)cn2)cc1	ALR inh 98.1
Nc1sccc1C(=O)c1ccccc1	ALR inh 98
O=C(N/N=C/c1ccc(Cl)cc1)c1ccc2nc[nH]c2c1	none (no result: HDAC3 inhib, ALR inh)
Cc1ccc(C(=O)O)cc1NC(=S)NC(=O)c1ccc(-c2ccccc2)cc1	ALR inh 98.2
COC(=O)Cc1[nH]n(-c2nc3ccccc3s2)c(=O)c1C(C)=Nc1ccc(C)cc1	ALR inh 98
COc1cc(/C=N/Nc2nc3c(c(=O)n(C)c(=O)n3C)n2Cc2ccccc2)ccc1OC(=O)c1ccco1	none
Cc1nc2c(C)cccc2cc1C(=O)N/N=C/c1ccc(O)cc1	ALR inh 99.4
O=C(C[n+]1cc(-c2ccc(F)cc2)n2c1CCC2)Nc1nc(-c2ccccc2)cs1	none
Cc1ccc(-c2cc(-c3ccccc3)nc(N/N=C/c3cccnc3)n2)cc1	none
O=c1[nH]c(/C=C/c2ccc(Cl)cc2Cl)c([N+](=O)[O-])c(=O)[nH]1	ALR inh 97
CC(=O)OCC1O[C@@H](O[C@@H]2C[C@H]3C(C)(C)[C@H](OC(C)=O)CC[C@]3(C)[C@H]3CC[C@]45C[C@]4(CC[C@H]5[C@@H](C)C[C@@H](O)[C@H](O)C(C)(C)O)[C@@]32C)[C@H](O)[C@@H](O)[C@@H]1O (stereo not given in full)	HDAC3 inhib 41.9 (no result: NPR1 activator, NPR2 activator)
COc1ccc(Nc2nccc(-c3cccc(N)c3)n2)cc1	ALR inh 99
Cc1ccc(NC2CCCN(C(=O)c3ccc4[nH]ccc4c3)C2)cc1C (stereo not given)	ALR inh 88
Cc1ccc(-n2c(SCC(=O)Nc3ccc(S(=O)(=O)Nc4nccs4)cc3)nnc2-c2cccs2)cc1	none (no result: HDAC3 inhib, ALR inh)
COc1cccc(NC(=O)Nc2nc3ncccn3c2-c2ccc(C)cc2)c1	none (no result: HDAC3 inhib, ALR inh)
COc1ccc(C(=O)CNc2cccc(F)c2)cc1	none
O=C(O)COc1ccccc1/C=C1\C(=O)Nc2ccc(Br)cc21	ALR inh 98
COc1ccc(CCC(=O)Nc2cc(S(=O)(=O)N3CCCCC3)ccc2N(C)C)cc1	none
O=C(O[C@@H]1OC2COC(=O)c3cc(O)c(O)c(O)c3-c3c(cc(O)c(O)c3O)C(=O)O[C@@H]([C@H]1O)[C@@H]2O)c1cc(O)c(O)c(O)c1	ALR inh 99 (no result: NPR1 activator, NPR2 activator)
Cc1ccc2nc(-c3cccnc3)c(Nc3ccccc3C)n2c1	ALR inh 82
Cn1c(C(=O)N2CCN(c3ccccc3)CC2)cc2cc(Cl)ccc21	none
O=C(NCc1cc([N+](=O)[O-])ccc1O)c1cccc(NS(=O)(=O)c2ccccc2)c1	none
COc1ccc(NC(=O)CSCC(=O)Nc2cc(Cl)ccc2N2CCOCC2)cc1	none
Cc1ccc2nc(C(=O)N3CCCC(Nc4ccc(F)cc4)C3)cn2c1 (stereo not given)	none
COc1ccccc1NCc1nc2ccccc2n1C	none (no result: HDAC3 inhib, ALR inh)
CCNC(=O)C(=O)Nc1cc2c3c(c1)CCN3C(=O)CC2	none
CC1(C)Cc2c(sc3ncnc(NNC(=S)NCc4ccccc4)c23)CO1	none
CC(C)C(c1nnnn1C1CCCC1)N1CCc2ccccc21 (stereo not given)	ALR inh 99
Cn1c(SCC(=O)NC2CC2)nnc1-c1cccs1	none
Oc1ccc(/C=N/Nc2cc(N3CCOCC3)nc(N3CCOCC3)n2)cc1O	ALR inh 99
O=C(Nc1nc2c(s1)CCCC2)c1ccc(N2C(=O)CCC2=O)cc1	ALR inh 97
O=C1NN(c2ccc(Cl)c(Cl)c2)C(=O)/C1=C/c1ccc(-c2ccccc2C(=O)O)o1	ALR inh 99
O=C(CCSc1ccc(Cl)cc1)N1CCCCCC1	none
N#C/C(=N\Nc1cccc(C(F)(F)F)c1)C(=O)c1csc(-c2cccnc2)n1	ALR inh 97.0
Cc1ccc(NC(=O)CSc2ncc(S(=O)(=O)c3ccccc3)c(=O)[nH]2)cc1C	ALR inh 100
O=C(O)CSc1c(-c2cccs2)[nH]c2ccccc12	ALR inh 99
COc1cc(/C=N/n2nnnc2N)ccc1OC(C)=O	none
COc1ccc(-c2nnc(SCC(=O)N3CCCC3)o2)cc1OC	none (no result: NPR1 activator, NPR2 activator)
